A selection: hits, their analogues and other compounds. The true share with any hit is near 5.9%.
Coupling enz: inhibits coupling enzyme system, counter-screen for aldolase hits. 290,000 tested, 0.67% active. coupling enzyme system counterscreen, AmpLite Red fluorescence. activity change, negative = inhibition, % at 58.2 µM, hits read low. AID 2472; in the data active = activity change below about -30%
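Counterscreen lacking aldolase: glyceraldehyde-3-phosphate coupling-enzyme reagent preincubated 10 min at RT with compound (at 57.5 uM final), then substrate/coupling system with AmpLite Red added; fluorescence read at 525/598 nm after 20 min RT.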
rTrxR1 inhibitor: rat TrxR1 inhibition; Potency, µM (series often up to 114 µM), for inactives: at the top dose activity change, negative = inhibition, usual class: inhibitors; O89049; recombinant rTrxR1, NADPH fluorescence consumption, selenite substrate; 390,000 tested, 1% active; note: potency is the fitted concentration of half-maximal effect; nearly all actives have a fitted effect of over 65% in size
Target sequence (O89049 whole entry, looked up): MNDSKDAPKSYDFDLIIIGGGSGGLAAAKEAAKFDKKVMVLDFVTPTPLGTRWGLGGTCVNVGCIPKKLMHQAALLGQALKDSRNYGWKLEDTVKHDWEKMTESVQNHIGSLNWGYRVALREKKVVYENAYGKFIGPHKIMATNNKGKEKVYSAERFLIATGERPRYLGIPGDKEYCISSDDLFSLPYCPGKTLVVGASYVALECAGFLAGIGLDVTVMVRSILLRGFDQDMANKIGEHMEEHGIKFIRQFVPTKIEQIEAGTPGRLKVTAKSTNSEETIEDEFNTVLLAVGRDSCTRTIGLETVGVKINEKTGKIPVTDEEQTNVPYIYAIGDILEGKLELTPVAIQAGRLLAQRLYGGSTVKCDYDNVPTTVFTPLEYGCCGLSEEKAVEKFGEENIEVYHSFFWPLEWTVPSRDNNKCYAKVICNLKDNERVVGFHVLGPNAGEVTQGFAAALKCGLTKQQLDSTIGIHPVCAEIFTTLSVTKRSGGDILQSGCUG
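Rat TrxR1 (90 nM in the dispensed reagent) was pre-reduced with 400 uM NADPH for 5 min at room temperature, then incubated with compound for 15 min. After 400 uM selenite was added, NADPH fluorescence (Ex 340/Em 450 nm) was followed for 8 min.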
TrxR1 substrate: is turned over as a substrate by rat TrxR1 | AID 588456 | purified TrxR1 substrate turnover, NADPH consumption readout | Potency, µM (top dose mostly 114 µM), inactives show top-dose activity change, negative = substrate turnover | O89049 | 390,000 tested, 0.01% active; note: potency is the fitted concentration of half-maximal effect; nearly all actives have a fitted effect of over 50% in size
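Rat TrxR1, dispensed at 90 nM, was prereduced with 400 uM NADPH (final) for 5 min at ~22 deg C, then incubated with compound 15 min before 400 uM selenite. A first-read NADPH fluorescence drop versus no-compound background flagged substrates.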
VP16 counter: inhibits Gal4-VP16 luciferase reporter, ROR gamma counter-screen | Drosophila S2 Gal4-VP16 UAS-luciferase, luminescence, 20 h | Potency, µM (highest dose often 53.6 µM), without a hit: at the highest dose activity, negative = inhibition, actives largely listed as inhibitors | 310,000 tested, 3.5% active;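 note: Gal4-VP16 expression switched on by copper sulfate through the metallothionein promoter; potency is the fitted concentration of half-maximal effect; nearly all actives have a fitted effect of over 50% in size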
GALK inh: inhibitors of human galactokinase; P51570; Purified GALK, Kinase-Glo residual ATP luminescence; Potency, µM (series often up to 57.5 µM), for inactives: at the highest dose activity change, negative = inhibition, most hits filed as inhibitors; 270,000 tested, 0.007% active; note: potency is the fitted concentration of half-maximal effect
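Compounds were pin-transferred into ATP buffer (35 uM final), then GALK plus galactose (5 nM, 100 uM final) was added. After 1 h at room temperature, Kinase-Glo Plus was added and luminescence read after 10 min.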
RORg inh: ROR gamma (mouse) transcription inhibition | Drosophila S2 Gal4-RORgamma UAS-luciferase reporter, 20 h | Potency, µM (titrated, usually from 53.6 µM), inactives show top-dose activity change, negative = inhibition, most hits filed as inhibitors | 310,000 tested, 5.4% active; note: potency is the fitted concentration of half-maximal effect; nearly all actives have a fitted effect of over 60% in size
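Read-out: Photinus luciferase luminescence; inhibitors lower reporter signal. Insect Schneider cells with Gal4-ROR gamma fusion under metallothionein promoter, UAS reporter; 700 uM final copper sulfate induction, 20 hr, ambient temperature.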
Active calls of the source: *; u = inconclusive; x = not tested or not shown; ! = a repeat was not active; [ ] = dose if it differs, or a comment. Unless noted, calls come from the whole dose curve; as a rule, active = well fitted curve in the direction sought with a large enough effect; inconclusive = small, poorly fitted or top-dose-only effect, or another doubt; inactive = no such curve, though single readings can be large; an effect the other way counts as inactive or inconclusive. % is set by controls: 0 for no effect and ±100 for the full control effect.

SMILES	Coupling enz	rTrxR1 inhibitor	TrxR1 substrate	VP16 counter	GALK inh	RORg inh
Nc1nc(-c2ccccc2)c(-c2ccccc2)n1N	-0.8	19.0%	9.8%	1.41µM*	3.2%	0.398µM*
O=C1Nc2ccc(NS(=O)(=O)c3cccs3)c3cccc1c23	-55.7*	-12.0%	-13.0%	-6.1%	3.1%	-12.0%
O=C(c1nnsc1S(=O)c1ccc(Cl)cc1)N1CCOCC1 (stereo not drawn)	-0.2	3.55µM*	9.8%[57.1 µM]	3.55µM*	10.1%	1.12µM*
CCc1ccc2oc(-c3cc(N)ccc3Cl)nc2c1	-2.2	2.0%	12.9%	10µM*	-5.0%	u
CC(=O)NS(=O)(=O)c1ccc(NC(=O)/C=C/c2ccc(C)o2)cc1	-6.2	15.8µM*	5.2%[57.1 µM]	1.1%	-3.0%	20.9%
Cc1cccc2sc(NC(=O)C3CSC4(C)CCC(=O)N34)nc12 (stereo not drawn)	x	13.0%	3.4%	1.6%	5.2%	-24.8%
CCN(CC(=O)Nc1cc(OC)ccc1OC)Cc1nc2ccccc2c(=O)[nH]1	-0.5	-1.5%[57.1 µM]	6.4%[57.1 µM]	-7.4%	-0.6%	20µM*
O=C(NC(=S)Nc1ccc(S(=O)(=O)N2CCCCC2)cc1)c1cccs1	2.5	u	-6.2%	u	x	4.47µM*
Cc1noc(C)c1C(=O)N1CCC2(CC1)CCN(c1ccccn1)CC2	-0.5	x	x	2.3%	x	-27.9%
COc1ccc(-c2nsc3c(N4CCCCC4)ncnc23)cc1	4.1	14.2%	2.9%	u	3.7%	1.12µM*
COC(=O)c1cc2c([nH]c3ccccc32)c(C)n1	1.1	x	x	-8.5%	7.7%	2.9%
Cc1ccc(NC(=S)NCc2cccs2)cc1	1.9	14.3%[57.1 µM]	8.9%[57.1 µM]	u	0.7%	11.2µM*
Cc1ccc(C)c(NC(=S)NC(C)C(c2cccs2)N2CCOCC2)c1 (stereo not drawn)	0.1	13.3%[57.1 µM]	4.7%[57.1 µM]	11.2µM*	x	5.01µM*
COc1ccc(/C=N/NC(=O)c2ccccc2O)cc1Cn1cc(Cl)cn1	8.2	14.8%[57.1 µM]	9.2%	14.1µM*	0.3%	6.31µM*
Cc1onc(-c2ccccc2)c1C(=O)NNC(=S)NC(=O)c1ccc(Cl)cc1Cl	5.9	u	-11.8%	11.2µM*	3.7%	4.47µM*
C=CCn1c(O)c(N=NC(=S)Nc2ccccc2C)c2cc(S(=O)(=O)N3CCOCC3)ccc21	-2.1	5.5%[57.1 µM]	1.5%[57.1 µM]	2µM*	x	0.501µM*
Cc1ccc(S(=O)(=O)Cc2cc(F)c([N+](=O)[O-])cc2[N+](=O)[O-])cc1	2.1	17.8µM*	-1.3%	6.31µM*	-2.4%	-41.1%
CCN(CC)CCCNC1=C(Cl)C(=O)c2ccccc2C1=O	-12.8	u	-4.7%	u	-2.6%	7.94µM*
COc1ccccc1C(=O)Nc1sc2c(c1C#N)CCC2	-3.3	32.4%	9.4%	5.6%	2.7%	1.4%[1.91 µM]
Cc1ccccc1N/C(=C(/C(Cl)=C(Cl)Cl)[N+](=O)[O-])n1nnc2ccccc21	0.3	10µM*	4.4%[57.1 µM]	11.4%	0.1%	-8.0%
CC(=O)c1ccccc1OC(=O)c1c(F)cccc1F	-0.7	11.3%	0.8%	4.0%	x	9.7%
COc1ccc(-n2c(SCC(=O)N3CCCC(C)C3)nnc2-c2cccnc2)cc1 (stereo not drawn)	-1.4	-10.6%	-6.2%	-5.1%	1.7%	3.2%
Cc1ccc(NC(=O)c2cc(C(=O)c3cc(Cl)ccc3O)cn(-c3ccc(C)cc3)c2=O)cc1	-0.1	-22.3%	-17.0%	-15.6%	-0.2%	u
COC(=O)[C@H](c1ccccc1Cl)N1CCc2sccc2C1	-4.6	14.2%	0.2%	0.3%	x	-17.4%
COc1ccc(C(=O)N/N=C/c2ccc(OC)c(CN3CCCc4ccccc43)c2)cc1	-4.9	7.4%[57.1 µM]	1.7%[57.1 µM]	u	-0.4%	u
SMILES	Coupling enz	rTrxR1 inhibitor	TrxR1 substrate	VP16 counter	GALK inh	RORg inh
CCOc1ccc(C(C)NC(=O)c2ccccc2F)cc1 (stereo not drawn)	3.1	8.4%	3.8%	-3.3%	1.5%	31.2%
COc1ccc(/C=N/Nc2cc(C)nc(N3CCOCC3)n2)cc1	4.3	17.5%[11.4 µM]	-23.7%[11.4 µM]	-2.4%	-2.7%	-5.5%
Cc1ccc2nc(-c3ccc(NC(=O)Cc4ccccc4)cc3)sc2c1	x	6.7%	29.6%	x	x	x
CCc1cccc(CC)c1NC(=S)Nc1ccccc1	0.7	-2.2%	2.3%	u	-3.1%	12.6µM*
O=C(NCc1cccc(Br)c1)C1CC(c2cc(C(F)(F)F)cc(C(F)(F)F)c2)=NO1 (stereo not drawn)	x	3.1%	-5.8%	x	x	x
CCC(C)NC(=O)CSc1n[nH]c(=O)n1CCc1ccccc1 (stereo not drawn)	2.8	-12.3%	8.8%	0.9%	-0.8%	-22.6%
O=C(CCCCCn1c(=S)[nH]c2cc3c(cc2c1=O)OCO3)N1CCN(c2ccccc2)CC1	-2.0	-6.5%	-6.8%	-6.9%	-3.3%	u
COc1ccc(C(=O)Cn2c(C)nc([N+](=O)[O-])c2Br)cc1	-0.4	17.8µM*	13.9%[57.1 µM]	u	-3.8%	-31.8%
O=C(O)c1cccc(Nc2ccc3nonc3c2[N+](=O)[O-])c1	1.0	4.4%	-13.6%	x	-3.7%	x
Cc1cc(N2CCCC2)nc2ccccc12	0.0	-1.2%	-6.5%	7.9%[10 µM]	-0.7%	-10.9%
CCCCOc1ccc(C(=O)Nc2ccncc2)cc1	0.0	4.1%[11.4 µM]	-1.5%	7.94µM*	-1.5%	u
CC(C)(C)N1CC(C(=O)Nc2ccc(C#N)cc2)CC1=O (stereo not drawn)	0.0	5.8%[57.1 µM]	8.5%[57.1 µM]	-12.5%	0.2%	-19.4%
Cc1cc(=O)[nH]c2c(C)cc(S(=O)(=O)N3CCCCC3)cc12	x	23.3%	0.1%	18.6%	-6.6%	5.62µM*
COc1ccc(CNC(=S)NC(C)CCc2ccccc2)cc1 (stereo not drawn)	-0.4	u	-12.9%	14.1µM*	-1.3%	3.16µM*
COC(=O)C1=C(C)N(Cc2ccco2)C(=O)/C1=C\c1ccc(N(C)C)cc1	1.5	1.3%	-5.0%	-10.4%	-2.7%	-11.6%
Cc1csc(=Nc2c(C)n(C)n(-c3ccccc3)c2=O)n1-c1ccccc1	2.8	22.8%	5.3%	0.8%	-2.2%	3.3%
O=C(NNC(=O)c1ccccc1O)c1ccc(Br)cc1	3.7	10.3%	2.6%	20µM*	2.5%	11.2µM*
CC(C)N(Cc1ccccc1)C(=S)Nc1cccnc1	1.9	18.8%[57.1 µM]	8.8%[57.1 µM]	-11.4%	-0.2%	-11.5%
CCc1ccc(Nc2nc3ccccc3nc2NS(=O)(=O)c2ccccc2)cc1	x	17.0%	-9.1%	x	x	x
CCOC(=O)C1=C(c2ccc(O)cc2)NC(=O)NC1C (stereo not drawn)	x	0.9%[57.1 µM]	-4.1%[57.1 µM]	x	x	x
